This note sets out measurements from PubChem BioAssay (Tox21).

SMILES strings stand for the structures. A number with no mark means an inactive call. Records with an inconclusive call do not appear. The source made the active and inactive calls. Unless noted, the call rests on the fitted dose curve; in most records, active means well fitted curve in the direction sought with a large enough effect in the repeat runs; inconclusive means weak or mixed curves; inactive means no such curve, though single readings can be large; an effect the other way counts as inactive or inconclusive.

Test [1] concerns the target Thyrotropin-releasing hormone receptor (Homo sapiens) (UniProt P34981). In words: qHTS assay to identify small molecule agonists of the thyrotropin-releasing hormone receptor (TRHR) signaling pathway (AID 1346891; calls by dose curve;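 further: HEK293 cells expressing TRHR with calcium dye readout; series mostly up to about 58 µM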). Summed up:
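HEK293/TRHR cells, 1500 per well, 18 h 37 °C; Ca dye 2 h 37 °C; pin-tool compound addition (agonist mode); kinetic fluorescence 3 min, 1 s reads; 15 concentrations, triplicate.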
(In general: qHTS replaces the single test concentration by a dilution series.)

Test [2] is described as follows: Human pregnane X receptor (PXR) small molecule agonists, qHTS cell viability counter screen (AID 1346977). Further: nearly all actives have a fitted effect of over 50% in size. Further: potency means the concentration at half of the fitted maximal effect. Summed up:
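Fluorescence read-out (CellTiter-Fluor) of viability in PXR-Luc HepG2 cells, multiplexed with the luciferase agonist read. Compounds in DMSO added after 5hr plating; 24hr total exposure at 37C, 5% CO2.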

The nature of test [3]: Caspase-3/7 induction in HepG2 cells by small molecules, qHTS assay (AID 1346978). Further: nearly all actives have a fitted effect of over 15% in size. Summed up: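 Wild-type HepG2 cells, 2,000/well, settled 5 hr at 37 C and 5% CO2, then compound-treated for 17 hr; caspase-3/7 activity read by luminescent Caspase-Glo 3/7 after 30 min at room temperature.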
Test [4] can be described thus: Caspase-3/7 induction in CHO-K1 cells by small molecules, qHTS cell viability counter screen (AID 1346979). Further: nearly all actives have a fitted effect of over 35% in size. Further: potency means the concentration at half of the fitted maximal effect. In short, it runs like this:
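CHO-K1 wt, 1,500 cells/well; 5hr pre-incubation 37C/5% CO2; compound pin transfer (DMSO); 16hr exposure; CellTiter-Fluor added, 1hr, fluorescence read.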

Test [5] in a line: Caspase-3/7 induction in CHO-K1 cells by small molecules, qHTS assay (AID 1346980). Further: nearly all actives have a fitted effect of over 15% in size. Summed up: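 Wild-type CHO-K1 cells exposed to compounds for 17hr at 37 C, 5% CO2. Caspase-3/7 activity then measured by Caspase-Glo 3/7 luminescence after 30min at room temperature.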
The nature of test [6]: Caspase-3/7 induction in HepG2 cells by small molecules, qHTS cell viability counter screen (AID 1346981). Further: series mostly up to about 92 µM; nearly all actives have a fitted effect of over 30% in size. In short, it runs like this: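 HepG2, WT, 2,000 cells/well; 5 hr pre-incubation 37 C/5% CO2; compound pin-transferred from DMSO; 16 hr exposure; CellTiter-Fluor, 1 hr; fluorescence read.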
Test [7] concerns the target Nuclear receptor subfamily 1 group I member 2 (Homo sapiens) (UniProt O75469). In words: Human pregnane X receptor (PXR) small molecule agonists, qHTS assay (AID 1346982). Further: nearly all actives have a fitted effect of over 35% in size. Further: potency means the concentration at half of the fitted maximal effect. In short, it runs like this:
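Luciferase signal from ONE-Glo (30 min, room temperature) measured activation of hPXR-driven CYP3A4 reporter expression in PXR-Luc HepG2 cells treated with compounds for 24 hr at 37 C.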

Test [8] concerns the target Acetylcholinesterase (Homo sapiens) (UniProt P22303). In words: Acetylcholinesterase (AChE) small molecule antagonists: enzyme-based qHTS assay with human liver microsomes (AID 1347399; calls by dose curve; further: nearly all actives have a fitted effect of over 60% in size). Particulars: Potency: qHTS inhibition; outcome: qHTS inhibition. In short, it runs like this: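 Recombinant human AChE (50 mU/mL in the enzyme mix) and human liver microsomes (0.25 mg/mL final) were preincubated with compound and NADPH (0.25 mg/mL final) for 30 min at 37 C. Acetylthiocholine/DTNB was then added; thiocholine was read colorimetrically after 10 min at room temperature.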

Test [9] deals with Voltage-gated inwardly rectifying potassium channel KCNH2 (Homo sapiens) (UniProt Q12809). In words: Human Ether-a-go-go-Related Gene (hERG) channel small molecule antagonists: fluorescence cell-based qHTS assay (AID 1671200).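 Further: hERG-expressing U2OS cells given a thallium stimulus after FluxOR II dye loading; series mostly up to about 77 µM; nearly all actives have a fitted effect of over 50% in size.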 Summed up:
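Read-out: thallium influx as a surrogate for potassium, tracked as fluorescence (480 nm ex/540 nm em) every second for 2 min after Stimulus Buffer addition in dye-loaded hERG-U2OS cells.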
For orientation: Block of hERG is tested as a sign of cardiac risk.

Test [10] concerns the target Cytochrome P450 3A4 (Homo sapiens) (UniProt P08684). In words: Cytochrome P450 Family 3 Subfamily A Member 4 (CYP3A4) small molecule antagonists: luciferase reporter qHTS assay (AID 1671201). Further: series mostly up to about 120 µM; nearly all actives have a fitted effect of over 50% in size. Summed up: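 Luminescent readout (RLU) proportional to CYP3A4 activity, from luciferin generated off a proluciferin substrate. Enzyme–substrate mix plus compound 10 min at room temp, NADPH regeneration 1 h, detection reagent 20 min.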
(In general: In a reporter assay the amount or activity of a reporter protein is the signal.)

Test [11] has as its target Acetylcholinesterase (Homo sapiens) (UniProt P22303). Nature of the test: Acetylcholinesterase (AChE) small molecule antagonists: enzyme-based qHTS assay (AID 1347397; calls by dose curve; further: nearly all actives have a fitted effect of over 55% in size). The following applies: Potency: AChE enzyme activity inhibition; outcome: AChE enzyme activity inhibition. In short, it runs like this:
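Recombinant human AChE (50 mU/mL) preincubated with compound 30 min at room temperature; acetylthiocholine plus DTNB then added, and thiocholine formation read colorimetrically after 10 min at room temperature. DMSO served as vehicle control.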

Test [12] shares this target. In words: Acetylcholinesterase (AChE) small molecule antagonists: fluorescence cell-based qHTS assay (AID 1347398; calls by dose curve; further: nearly all actives have a fitted effect of over 50% in size). The following applies: Potency: AChE activity; outcome: AChE activity. Summed up: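 SH-SY5Y cells (2000/well), attached overnight, incubated with compound 30 min at 37 C. Acetylthiocholine plus Thiolite Green then added for 40 min at room temperature. Thiocholine fluorescence (Ex/Em 490/520 nm) reports cellular AChE activity.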

The target in test [13] is Cytochrome P450 2D6 (Homo sapiens) (UniProt P10635). In words: Cytochrome P450 Family 2 Subfamily D Member 6 (CYP2D6) small molecule antagonists: luciferase reporter qHTS assay (AID 1671196). Further: nearly all actives have a fitted effect of over 50% in size. Further: potency means the concentration at half of the fitted maximal effect. On activity change, negative = inhibition: series mostly up to about 120 µM. In short, it runs like this:
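Read-out is luminescence from luciferin formed by CYP2D6 turnover of a proluciferin substrate, recorded as relative luminescence units. Reactions ran 1 h at room temperature after NADPH regeneration solution was added.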

Test [14] addresses Nuclear receptor subfamily 1 group I member 2 (Rattus norvegicus) (UniProt Q9R1A7). In words: Rat pregnane X receptor (rPXR) activation by small molecules, qHTS assay (AID 1346983). Further: nearly all actives have a fitted effect of over 20% in size. Particulars: rPXR luciferase reporter cells, One-Glo luminescence, 24 h; active compounds read high. Summed up: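 Cell-based rPXR activation assay: rPXR cells, 2,000 per well, rested 5hr at 37 C, then exposed to compounds in DMSO for 24 hr at 37 C. Luciferase activity read by One-Glo luminescence after 30 min at room temperature.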

Test [15] has as its target Nuclear receptor subfamily 1 group I member 2 (Homo sapiens) (UniProt O75469). Nature of the test: Human pregnane X receptor (PXR) activation by small molecules, qHTS assay (AID 1346985). Further: nearly all actives have a fitted effect of over 40% in size. In short, it runs like this: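 DPX-2 cells (HepG2 co-transfected with a PXR response element and a CYP3A4-promoter luciferase construct) were seeded at 2,000 per well, rested 5 hr at 37C, then exposed to DMSO-dissolved compounds for 24 hr. Activation was read as luciferase luminescence.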

For test [16], the target named is Acetylcholinesterase (Homo sapiens) (UniProt P22303). Nature of the test: Acetylcholinesterase (AChE) small molecule antagonists: colormetric cell-based qHTS assay (AID 1347395; calls by dose curve; further: nearly all actives have a fitted effect of over 30% in size). In short, it runs like this: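 SH-SY5Y cells; cpd 30 min 37 C; + DTNB/acetylthiocholine, 90 min 37 C; colorimetric thiocholine read; qHTS.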
In test [17] the target is Cytochrome P450 2C19 (Homo sapiens) (UniProt P33261). Nature of the test: Cytochrome P450 Family 2 Subfamily C Member 19 (CYP2C19) small molecule antagonists: luciferase reporter qHTS assay (AID 1671197). Further: series mostly up to about 120 µM; nearly all actives have a fitted effect of over 65% in size. In short, it runs like this: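 Luminescent readout of CYP2C19 activity: luciferin product detected 20 min after adding detection reagent. Before that, compound and enzyme-substrate mix preincubated 10 min at room temperature; NADPH-regenerating system started a 1 h, 37C reaction. Ketoconazole as positive control.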

Test [18] addresses Cytochrome P450 2C9 (Homo sapiens) (UniProt P11712). Nature of the test: Cytochrome P450 Family 2 Subfamily C Member 9 (CYP2C9) small molecule antagonists: luciferase reporter qHTS assay (AID 1671198). Further: nearly all actives have a fitted effect of over 50% in size. Further: potency means the concentration at half of the fitted maximal effect. On activity change, negative = inhibition: series mostly up to about 120 µM. Summed up:
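P450-Glo proluciferin substrate with CYP2C9 enzyme; 10 min RT preincubation, then NADPH regeneration 1 h at 37C; luciferin detection reagent 20 min RT, luminescence in relative luminescence units.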

Test [19] concerns the target Cytochrome P450 1A2 (Homo sapiens) (UniProt P05177). In words: Cytochrome P450 Family 1 Subfamily A Member 2 (CYP1A2) small molecule antagonists: luciferase reporter qHTS assay (AID 1671199). Further: nearly all actives have a fitted effect of over 50% in size. Further: potency means the concentration at half of the fitted maximal effect. On activity change, negative = inhibition: series mostly up to about 120 µM. Summed up:
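P450-Glo CYP1A2, 1536-well qHTS: enzyme/proluciferin substrate + cpd (DMSO), 10 min RT; NADPH regen, 1 h RT; detection reagent, 20 min; luminescence, RLU.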
On the % scale 0 is the no-effect control and ±100 the full control effect.

Chain of Cytochrome P450 3A4 (Homo sapiens) (P08684 whole entry, looked up): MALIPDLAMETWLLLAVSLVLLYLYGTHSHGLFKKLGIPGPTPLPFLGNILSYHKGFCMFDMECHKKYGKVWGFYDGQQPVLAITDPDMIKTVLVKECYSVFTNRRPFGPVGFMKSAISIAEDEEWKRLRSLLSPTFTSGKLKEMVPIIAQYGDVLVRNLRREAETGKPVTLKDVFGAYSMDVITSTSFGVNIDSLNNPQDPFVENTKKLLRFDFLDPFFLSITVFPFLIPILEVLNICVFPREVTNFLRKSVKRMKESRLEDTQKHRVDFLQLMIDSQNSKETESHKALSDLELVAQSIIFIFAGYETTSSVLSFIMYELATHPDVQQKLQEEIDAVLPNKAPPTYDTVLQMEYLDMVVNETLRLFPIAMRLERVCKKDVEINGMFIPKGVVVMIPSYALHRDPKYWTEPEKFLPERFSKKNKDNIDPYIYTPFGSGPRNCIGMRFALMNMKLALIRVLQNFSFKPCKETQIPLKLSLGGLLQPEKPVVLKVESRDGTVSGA
Chain of Acetylcholinesterase (Homo sapiens) (P22303 whole entry, looked up): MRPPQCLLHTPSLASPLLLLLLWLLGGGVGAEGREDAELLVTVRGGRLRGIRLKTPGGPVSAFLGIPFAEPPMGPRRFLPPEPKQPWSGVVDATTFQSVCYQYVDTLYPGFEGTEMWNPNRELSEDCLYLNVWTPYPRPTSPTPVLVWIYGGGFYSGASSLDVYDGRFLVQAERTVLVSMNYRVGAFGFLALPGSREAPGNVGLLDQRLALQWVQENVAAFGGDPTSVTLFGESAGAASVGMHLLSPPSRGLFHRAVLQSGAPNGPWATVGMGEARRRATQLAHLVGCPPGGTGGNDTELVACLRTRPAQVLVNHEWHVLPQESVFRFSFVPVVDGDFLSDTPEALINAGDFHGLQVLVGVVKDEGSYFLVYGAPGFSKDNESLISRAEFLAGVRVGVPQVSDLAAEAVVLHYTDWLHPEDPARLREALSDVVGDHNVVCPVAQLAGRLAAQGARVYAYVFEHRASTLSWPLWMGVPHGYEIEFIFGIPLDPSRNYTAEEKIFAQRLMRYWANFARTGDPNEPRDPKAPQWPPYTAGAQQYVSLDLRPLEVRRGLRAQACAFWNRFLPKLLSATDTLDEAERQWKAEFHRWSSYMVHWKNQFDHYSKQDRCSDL
Chain of Nuclear receptor subfamily 1 group I member 2 (Homo sapiens) (O75469 whole entry, looked up): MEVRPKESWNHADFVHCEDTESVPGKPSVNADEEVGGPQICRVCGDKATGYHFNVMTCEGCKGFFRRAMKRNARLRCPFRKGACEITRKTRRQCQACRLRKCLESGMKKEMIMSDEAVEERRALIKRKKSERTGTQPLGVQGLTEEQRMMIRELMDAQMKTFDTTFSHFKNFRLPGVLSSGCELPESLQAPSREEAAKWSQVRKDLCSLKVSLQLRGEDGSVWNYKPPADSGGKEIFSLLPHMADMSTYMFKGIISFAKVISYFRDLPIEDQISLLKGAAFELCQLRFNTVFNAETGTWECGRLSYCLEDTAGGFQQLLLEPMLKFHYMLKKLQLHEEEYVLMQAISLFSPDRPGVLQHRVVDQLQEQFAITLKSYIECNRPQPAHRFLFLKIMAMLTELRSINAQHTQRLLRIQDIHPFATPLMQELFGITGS
Chain of Cytochrome P450 1A2 (Homo sapiens) (P05177 whole entry, looked up): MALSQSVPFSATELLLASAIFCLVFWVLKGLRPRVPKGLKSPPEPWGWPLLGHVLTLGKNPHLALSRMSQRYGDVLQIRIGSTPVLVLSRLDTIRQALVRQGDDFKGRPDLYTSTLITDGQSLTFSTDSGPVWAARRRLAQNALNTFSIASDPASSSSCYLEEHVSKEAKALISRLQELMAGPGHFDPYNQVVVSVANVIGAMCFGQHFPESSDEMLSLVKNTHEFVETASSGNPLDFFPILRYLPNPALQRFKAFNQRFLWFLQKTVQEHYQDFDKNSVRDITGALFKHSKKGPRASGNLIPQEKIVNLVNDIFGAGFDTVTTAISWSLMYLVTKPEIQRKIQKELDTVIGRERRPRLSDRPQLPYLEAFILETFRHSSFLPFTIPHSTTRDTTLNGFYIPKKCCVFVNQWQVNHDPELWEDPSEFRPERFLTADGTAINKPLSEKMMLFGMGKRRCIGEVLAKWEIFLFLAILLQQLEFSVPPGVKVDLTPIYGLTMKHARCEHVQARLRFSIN
Chain of Cytochrome P450 2C9 (Homo sapiens) (P11712 whole entry, looked up): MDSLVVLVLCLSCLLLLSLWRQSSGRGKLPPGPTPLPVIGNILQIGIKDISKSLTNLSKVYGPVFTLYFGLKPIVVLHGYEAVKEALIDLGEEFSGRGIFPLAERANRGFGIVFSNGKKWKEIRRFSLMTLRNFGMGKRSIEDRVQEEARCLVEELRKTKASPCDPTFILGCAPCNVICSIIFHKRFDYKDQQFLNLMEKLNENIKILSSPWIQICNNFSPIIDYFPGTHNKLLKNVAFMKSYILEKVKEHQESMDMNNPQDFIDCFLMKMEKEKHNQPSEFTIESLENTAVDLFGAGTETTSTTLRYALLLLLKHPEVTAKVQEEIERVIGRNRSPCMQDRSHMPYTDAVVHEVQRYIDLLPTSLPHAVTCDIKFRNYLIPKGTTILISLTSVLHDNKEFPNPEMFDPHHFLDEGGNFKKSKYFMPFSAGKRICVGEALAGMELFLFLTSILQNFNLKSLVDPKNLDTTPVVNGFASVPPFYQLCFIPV
Chain of Voltage-gated inwardly rectifying potassium channel KCNH2 (Homo sapiens) (Q12809 whole entry, looked up): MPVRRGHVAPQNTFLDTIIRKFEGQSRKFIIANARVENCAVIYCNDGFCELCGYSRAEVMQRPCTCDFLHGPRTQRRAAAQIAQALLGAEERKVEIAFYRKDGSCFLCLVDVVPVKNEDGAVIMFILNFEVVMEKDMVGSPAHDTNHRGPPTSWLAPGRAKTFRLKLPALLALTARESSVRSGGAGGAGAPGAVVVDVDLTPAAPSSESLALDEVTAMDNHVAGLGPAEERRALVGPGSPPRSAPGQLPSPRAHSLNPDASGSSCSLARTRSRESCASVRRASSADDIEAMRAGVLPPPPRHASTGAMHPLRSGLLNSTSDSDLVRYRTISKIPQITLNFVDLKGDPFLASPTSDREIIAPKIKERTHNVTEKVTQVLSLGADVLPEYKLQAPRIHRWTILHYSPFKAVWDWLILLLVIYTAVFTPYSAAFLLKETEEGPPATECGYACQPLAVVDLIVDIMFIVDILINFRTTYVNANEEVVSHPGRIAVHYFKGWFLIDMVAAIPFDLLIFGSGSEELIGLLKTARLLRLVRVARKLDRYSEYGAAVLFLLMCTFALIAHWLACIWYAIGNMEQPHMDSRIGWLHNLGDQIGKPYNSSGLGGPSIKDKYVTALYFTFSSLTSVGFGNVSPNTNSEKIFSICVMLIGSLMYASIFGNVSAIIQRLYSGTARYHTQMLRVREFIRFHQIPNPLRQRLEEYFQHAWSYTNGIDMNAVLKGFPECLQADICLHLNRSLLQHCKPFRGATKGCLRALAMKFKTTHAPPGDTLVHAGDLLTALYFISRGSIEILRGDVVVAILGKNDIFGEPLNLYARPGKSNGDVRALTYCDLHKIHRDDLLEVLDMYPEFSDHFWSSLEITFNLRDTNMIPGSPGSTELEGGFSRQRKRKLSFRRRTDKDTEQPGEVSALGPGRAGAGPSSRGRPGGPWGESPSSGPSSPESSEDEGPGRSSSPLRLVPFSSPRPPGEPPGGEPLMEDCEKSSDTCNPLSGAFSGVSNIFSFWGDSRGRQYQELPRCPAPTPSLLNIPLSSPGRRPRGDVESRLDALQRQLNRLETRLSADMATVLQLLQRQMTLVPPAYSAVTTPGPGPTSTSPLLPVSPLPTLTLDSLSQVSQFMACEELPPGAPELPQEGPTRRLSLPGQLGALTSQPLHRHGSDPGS
Chain of Cytochrome P450 2C19 (Homo sapiens) (P33261 whole entry, looked up): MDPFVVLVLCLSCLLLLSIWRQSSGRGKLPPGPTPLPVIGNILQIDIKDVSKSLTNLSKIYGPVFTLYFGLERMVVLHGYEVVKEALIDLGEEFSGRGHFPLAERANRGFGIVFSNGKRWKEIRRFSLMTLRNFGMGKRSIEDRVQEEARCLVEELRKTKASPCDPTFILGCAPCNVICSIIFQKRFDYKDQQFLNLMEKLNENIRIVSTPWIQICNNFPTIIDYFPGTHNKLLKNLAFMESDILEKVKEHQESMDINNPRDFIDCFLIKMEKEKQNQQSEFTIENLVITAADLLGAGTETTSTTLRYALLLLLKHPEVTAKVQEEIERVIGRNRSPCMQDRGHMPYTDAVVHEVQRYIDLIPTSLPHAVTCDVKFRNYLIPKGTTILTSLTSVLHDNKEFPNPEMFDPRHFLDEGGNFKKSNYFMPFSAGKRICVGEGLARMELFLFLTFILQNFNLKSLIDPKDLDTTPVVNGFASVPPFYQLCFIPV
Chain of Thyrotropin-releasing hormone receptor (Homo sapiens) (P34981 whole entry, looked up): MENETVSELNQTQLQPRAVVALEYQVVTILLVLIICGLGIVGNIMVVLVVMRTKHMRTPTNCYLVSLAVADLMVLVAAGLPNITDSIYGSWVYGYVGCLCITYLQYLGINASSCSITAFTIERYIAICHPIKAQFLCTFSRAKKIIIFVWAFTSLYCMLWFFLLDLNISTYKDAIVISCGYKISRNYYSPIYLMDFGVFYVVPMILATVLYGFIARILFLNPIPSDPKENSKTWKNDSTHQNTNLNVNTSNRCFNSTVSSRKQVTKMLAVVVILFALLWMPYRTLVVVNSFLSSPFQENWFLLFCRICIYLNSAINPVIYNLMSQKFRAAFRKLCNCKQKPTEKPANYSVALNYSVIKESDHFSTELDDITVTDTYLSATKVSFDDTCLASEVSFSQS

Turning to `BrCc1ccc(Br)cc1`, the outcome in [1], in test [3] and in test [5] was inactive. Besides, the Potency entry in test [2], in [4], in [6], in test [7], in test [8] and in test [9] was “inactive” each time. For the same compound, in [10], the Potency entry is “inactive”.
As for `O=c1[nH]c2ccccc2n1C1CCNCC1`, the result in test [1], in test [3] and in test [5] was inactive. For the same compound, the Potency result in [2], in test [4], in test [6], in test [7], in test [11] and in test [12] was “inactive” each time. Further, the Potency entry in [8], in test [9] and in test [10] was “inactive” in each case. Besides, in [13], the Potency was 30.9 µM (active).
For `CCCCCCC(=O)CCCCCC/C=C/C[C@@H](O)[C@H](O)[C@@](N)(CO)C(=O)O`, the figures for the activation in test [1] and in test [7] were 0.008% [at 11.8 µM] and -4.6% [at 19 µM], respectively. Besides, the activity change, negative = cytotoxicity is 6.98% [at 19 µM] in test [2] and 5.08% [at 19 µM] in test [6]. For the same compound, the caspase activation in [3] was 0.643% [at 19 µM]. Also, the caspase-3/7 activation in test [5] was 2.67% [at 19 µM]. The max activation in [14] is -5.78%. Besides, the Potency result in test [15] is “inactive”. Besides, the activity, negative = inhibition in test [16] is 0.986% [at 23.6 µM]. Besides, the activity change, negative = inhibition in test [11] was 0.415% [at 23.6 µM]; in test [12] it was -0.579% [at 23.8 µM]; in test [8], -0.169% [at 23.6 µM]; in test [13], -0.222% [at 23.6 µM]; in [17] it was 14.2% [at 23.6 µM]; in test [18] it was 9.38% [at 23.6 µM]. For the same compound, the activity change, negative = inhibition was -0.0703% [at 23.6 µM] in test [19] and 24.6% [at 23.6 µM] in test [10].
In the case of `CC(=NC#N)N(C)Cc1ccc(Cl)nc1`, the outcome in test [1], in [3] and in test [5] was inactive. Further, the Potency entry in test [2], in [4], in test [6], in [7], in test [11] and in test [12] was “inactive” throughout. Further, the Potency result in [8], in test [13], in [19], in [9] and in test [10] was “inactive” each time.
For `CCN[C@@H](C)Cc1cccc(C(F)(F)F)c1`, the outcome in test [1], in test [3] and in [5] was inactive. The Potency entry in [2], in test [4], in test [6], in [16], in test [11] and in test [12] was “inactive” each time. The Potency entry in test [8], in test [17], in test [18], in [9] and in test [10] was “inactive” each time. For the same compound, the Potency in test [13] was 2.45 µM (active).
Turning to `N[C@@H](Cc1ccc(Oc2cc(I)c(O)c(I)c2)c(I)c1)C(=O)O`, the compound was called inactive in test [1], in test [3] and in test [5]. Further, the Potency result in test [2], in [4], in test [6], in test [15], in [16] and in test [12] was “inactive” throughout. In addition, the Potency result in test [8], in [13], in test [17], in test [19] and in [9] was “inactive” each time. In addition, in [14], the max activation is -1.02%. Also, the Potency in [18] was 11 µM (active).
Consider `Cn1c(N)nc2c3cccnc3ccc21`, for which the compound was classed as inactive in [1], in [3] and in [5]. Besides, the Potency in test [2] is 26 µM (active); in [4], 51.8 µM (active); in test [7], 51.8 µM (active); in test [13] it was 12 µM (active); in test [19], 16.9 µM (active). Further, the Potency result in test [11], in test [8], in test [17], in test [18] and in test [10] was “inactive” in each case.
